Compound activity from PubChem.
In the library only some 2.3% were active in any assay of this set; here they are far more common.
KDM4E inh: blocks human JMJD2E demethylase activity. B2RXH2. JMJD2E catalytic domain, FDH-coupled NADH fluorescence (FDH is formaldehyde dehydrogenase). Potency, µM (titrated, usually from 57.1 µM), actives largely listed as inhibitors. 1.6% of 230,000 active. AID 2147; active means well fitted inhibition curve with a large enough effect, not every such curve was filed as active; inconclusive means small, poorly fitted or top-dose-only effect, or another doubt; inactive means no such curve, though single readings can be large or run the other way; further: nearly all actives have a fitted effect of over 50% in size
Target sequence (B2RXH2 1-337 limits assumed): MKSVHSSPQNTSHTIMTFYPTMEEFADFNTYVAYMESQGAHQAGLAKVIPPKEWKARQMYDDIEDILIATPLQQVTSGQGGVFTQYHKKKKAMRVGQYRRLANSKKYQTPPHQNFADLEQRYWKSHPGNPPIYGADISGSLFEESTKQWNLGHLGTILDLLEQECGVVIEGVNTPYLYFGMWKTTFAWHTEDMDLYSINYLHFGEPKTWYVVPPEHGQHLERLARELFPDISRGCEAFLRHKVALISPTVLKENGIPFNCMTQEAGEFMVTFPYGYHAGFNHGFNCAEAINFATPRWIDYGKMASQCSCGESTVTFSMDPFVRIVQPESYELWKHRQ
FBPA coupling cs: inhibits coupling enzyme system, counter-screen for aldolase hits; coupling enzyme system counterscreen, AmpLite Red fluorescence; activity change, negative = inhibition, % at 58.2 µM, hits read low; 0.67% of 290,000 active; in the data active means activity change below about -30%
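Compounds tested against the coupling enzymes alone at 57.5 uM final; readout was AmpLite Red fluorescence (525/598 nm) after 20 min at RT.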
HTT cytoprotect: Huntington cell model cytoprotection by ATP luminescence | Potency, µM (titrated, usually from 56.4 µM), actives largely listed as activators | AID 1471 | 0.14% of 230,000 active | PC12 HTT-Q103 induced, cytoprotection, ATP luminescence, 40 h; further: nearly all actives have a fitted effect of over 45% in size
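Rat PC12, Q103 Htt exon1-GFP fusion, ecdysone promoter; tebufenozide inducer 100 nM final; compound titration; qHTS, 1500 cells/well; ATPlite luminescent read.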
VDR inhibitor: blocks the human vitamin D receptor; P11473; VDR-SRC2-3 peptide fluorescence polarization, 2 h; Potency, µM, usual class: inhibitors; 0.93% of 400,000 active; AID 504847
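Reagent solutions, kept cold and dark, are dispensed first; compounds are then pinned in at 23 nl, plates briefly spun, and incubated 2 h at ambient temperature. Inhibition of VDR–SRC2-3 peptide binding is read by fluorescence polarization.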
HTT aggregate: inhibitors of mutant huntingtin aggregate formation in PC12 cells; PC12 HttQ103-GFP aggregates, Acumen cytometry, 40 h; Potency, µM (series often up to 46.1 µM), usual class: inhibitors; 1.1% of 220,000 active; AID 1688; further: nearly all actives have a fitted effect of over 60% in size
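Compounds (qHTS titration) were added to PC12 cells expressing an ecdysone-driven HTT exon 1 Q103–GFP fusion after induction with 100 nM tebufenozide. Aggregate formation was measured as GFP objects in cell lysates.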
RGS12 GoLoco inh: blocks human Gai1 binding to RGS12 GoLoco peptide, red readout; Gai1:RGS12 GoLoco peptide FP, rhodamine, 10 min; Potency, µM (series often up to 61.6 µM), most hits filed as inhibitors; P63096; 0.44% of 230,000 active; active means well fitted inhibition curve with a large enough effect, not every such curve was filed as active; inactive means no such curve, though single readings can be large or run the other way; further: nearly all actives have a fitted effect of over 30% in size
Target sequence (P63096 whole entry, looked up): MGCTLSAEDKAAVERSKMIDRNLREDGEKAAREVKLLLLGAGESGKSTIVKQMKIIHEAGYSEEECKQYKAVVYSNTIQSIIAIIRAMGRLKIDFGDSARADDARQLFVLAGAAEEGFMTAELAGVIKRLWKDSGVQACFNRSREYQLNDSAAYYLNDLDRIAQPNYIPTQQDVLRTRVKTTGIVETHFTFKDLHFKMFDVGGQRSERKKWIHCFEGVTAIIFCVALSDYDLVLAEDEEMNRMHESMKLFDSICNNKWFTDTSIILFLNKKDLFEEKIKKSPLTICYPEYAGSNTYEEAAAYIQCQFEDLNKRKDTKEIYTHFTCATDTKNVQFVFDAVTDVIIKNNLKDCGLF
A number is an active result; . = inactive; ? = inconclusive; / = not tested or not shown; ! = not confirmed by another sample; [ ] = another dose, or the depositor's remark. Unless noted, the call rests on the fitted dose curve; in most records, active means well fitted curve in the direction sought with a large enough effect; inconclusive means small, poorly fitted or top-dose-only effect, or another doubt; inactive means no such curve, though single readings can be large; an effect the other way counts as inactive or inconclusive.

SMILES | KDM4E inh | FBPA coupling cs | HTT cytoprotect | VDR inhibitor | HTT aggregate | RGS12 GoLoco inh
NC(=S)c1c(Cl)cc(C(F)(F)F)cc1Cl | . | . | .[10 µM] | . | .[9.22 µM] | .
Cc1cc(SCC(=O)N/N=C/c2ccco2)nc2ccccc12 | . | -32.0 | .[10 µM] | . | .[9.22 µM] | .
Cc1nnc2n1N=CC=C(c1ccccc1)S2 | . | . | 16µM | . | / | .
CC(=O)NC(CCS(C)(=O)=O)C(=O)Nc1ccc2c(c1)OCO2 (centres undefined) | . | . | / | . | 1.12µM | .
Nc1nc2c(c(=O)[nH]1)N[C@H](CCNc1ccc(C(=O)O)cc1)CN2 | / | / | .[10 µM] | / | / | .[14.2 µM]
O=C(NCc1cccc(Cl)c1)c1cc(COc2ccc3ncccc3c2)on1 | ? | . | .[10 µM] | . | .[9.22 µM] | .
O=C(Nc1ccc2nc(SCC(=O)N3CCCC3)sc2c1)c1cccc(Br)c1 | / | / | / | . | / | /
CC(=O)[C@@]1(O)Cc2c(O)c3c(c(O)c2[C@H](O[C@H]2C[C@H](N)[C@H](O)[C@H](C)O2)C1)C(=O)c1ccccc1C3=O | / | / | .[1.9 µM] | / | / | /
O=C(N/N=C/c1cccc([N+](=O)[O-])c1O)c1cccs1 | 4µM | . | .[10 µM] | . | 16µM | .
CC(=O)Nc1ccc(NC2=C(Cl)C(=O)c3ccccc3C2=O)cc1 | . | . | . | . | ? | .
COc1ccc(-c2cnnc(N/N=C/c3ccc(C)o3)n2)cc1 | . | . | ? | 44.7µM | . | .
COc1cc(C(=S)N2CCCCC2)ccc1O | . | -37 | .[10 µM] | . | . | .
COc1cc(CC(=O)Nc2ccc(S(=O)(=O)N(C)C)cc2)cc(OC)c1OC | . | . | .[10 µM] | . | . | 7.94µM
CCc1ccc(C2c3c(-c4ccccc4O)n[nH]c3C(=O)N2Cc2ccncc2)cc1 (centres undefined) | / | / | / | . | / | /
Cc1noc(C)c1-c1cc(Nc2ccccc2)ncn1 | / | . | . | . | / | .
O=S(=O)(Nc1cc(O)cc2cccnc12)c1ccc(Br)s1 | / | -68 | / | / | / | /
NC(=O)c1csc(-c2ccc(CO)o2)n1 | / | / | .[10 µM] | / | / | .[14.2 µM]
O=C(Nc1ccc2cn[nH]c2c1)c1c(Cl)cccc1Cl | . | . | .[10 µM] | . | . | .
Cc1ccc2cc(CN(Cc3ccc(F)cc3)Cc3nnnn3C3CCCC3)c(=O)[nH]c2c1 | ? | . | .[1.9 µM] | . | 25µM | .
COC(=O)C1CCN(C(=O)COC(=O)CSc2ccc(C(N)=O)cc2[N+](=O)[O-])CC1 | / | / | / | . | / | /
COc1cc(O)c(NC(C)=O)c2nonc12 | ? | -54 | . | . | . | .
O=[N+]([O-])c1ccc(C(=S)N2CCN(c3ccc(F)cc3)CC2)cc1 | . | . | . | 79µM | . | .
CC(C)Cc1ccc(C(C)C(=O)Nc2ccccc2O)cc1 (centres undefined) | . | . | .[10 µM] | . | .[9.22 µM] | .
O=C1C(Nc2ccccc2)=CC(=O)c2ncccc21 | / | . | . | ? | / | .
O=C1ON=C(c2ccccc2)/C1=C/c1ccc(O)c(O)c1 | / | . | / | 44.7µM | / | /
SMILES | KDM4E inh | FBPA coupling cs | HTT cytoprotect | VDR inhibitor | HTT aggregate | RGS12 GoLoco inh
C/C(CC(=O)N1CCN(C=O)CC1)=N\NC(=O)c1cc2ccccc2cc1O | 28µM | . | .[10 µM] | . | . | .
Brc1ccc2ncnc(NCc3ccccc3)c2c1 | . | . | . | . | 2.2µM | .
O=C(c1cc2cc([N+](=O)[O-])ccc2oc1=O)N1CCN(c2ncccn2)CC1 | . | . | ? | . | 0.71µM | .
Cc1nc(N/N=C/c2ccccn2)sc1C | 13µM | . | .[10 µM] | . | ? | .
O=[N+]([O-])c1cccc(N=Cc2sc3ccccc3c2O)c1 | 28µM | . | . | / | . | .
CCNc1nc(NCC)nc(N/N=C/c2ccc(O)c(O)c2)n1 | 17.8µM | . | . | . | . | .
COc1cccc(NC(=O)Nc2nnc(Cc3ccccc3F)s2)c1 | / | . | / | . | / | /
CCOC(=O)c1c(N)n(-c2ccc(N)cc2)c2nc3ccccc3nc12 | 18µM | . | / | . | . | .
Cc1nnc(N/N=C/c2cc(C)n(-c3ccc(F)cc3)c2C)n1N | ? | -42 | .[10 µM] | . | . | .
COc1cc([C@H]2OC[C@H]3[C@@H]2CO[C@H]3c2ccc(O)c(OC)c2)ccc1O | / | / | / | . | / | /
Nc1ccccc1S(=O)(=O)Nc1cccc2cccnc12 | / | -48 | / | . | / | /
CCOC(=O)c1c(C)nc(C)c(C(=O)OCC)c1-c1ccc(OC)cc1 | . | . | .[10 µM] | . | .[9.22 µM] | .
O=C(Nc1ccc(OC(F)F)c(Cl)c1)Nc1ccc2c(c1)OCO2 | . | . | .[10 µM] | . | 11µM | .
COC(=O)c1cccc(-n2c(C)cc(C=O)c2C)c1C | . | . | .[10 µM] | . | . | .
CC(=O)c1ccc(Oc2ncnc3sccc23)cc1 | . | . | . | . | . | .
O=C(N/N=C/c1cc(Cl)ccc1O)c1ccccc1Br | 11µM | . | . | . | 2.5µM | .
C=C[C@@]1(C)CC(=O)[C@@]2(O)[C@@]3(C)[C@@H](O)CCC(C)(C)[C@@H]3[C@H](OC(=O)CCN(C)C)[C@H](OC(C)=O)[C@@]2(C)O1 | . | . | 40µM | . | / | .
O=C1C=C(O)c2cccc3cccc1c23 | / | . | / | . | / | /
COC(=O)c1c(NC(=O)/C=C/C(=O)O)sc(C)c1-c1ccc(C)c(C)c1 | . | . | / | 89µM | ? | .
CCCN(CCO)CCCc1ccccc1 | ? | . | . | . | . | .
O=C(CCl)N(c1ccccc1)C1CCS(=O)(=O)C1 (centres undefined) | . | . | .[10 µM] | . | 8.9µM | .
CCCc1sc(N/N=C/c2ccccn2)nc1-c1ccc(F)cc1 | . | . | .[10 µM] | . | ? | .
Cc1cc(=O)oc2cc(O)ccc12 | ? | . | 5.6µM | . | . | .
CC(C)COC(=O)c1ccc2c(c1O)C(=O)c1ccccc1C2=O | . | -41 | . | . | ? | .
O=S(=O)(Nc1cccc2cccnc12)c1ccccc1Br | / | / | / | . | / | /
O=Nc1c(O)ccc2cc(S(=O)(=O)O)ccc12 | / | / | / | 79µM | / | /
Cc1ccc2c(c1)sc(C)[n+]2CCCS(=O)(=O)[O-] | . | . | . | 28.2µM | . | .
CC(C)(C)C1CCc2c(sc(NC(=O)C3CCCO3)c2C(N)=O)C1 (centres undefined) | . | / | . | . | ? | .
COc1ccc(NC(=O)CCCS(=O)(=O)c2nc(-c3ccc(OC)c(OC)c3)cc(C(F)(F)F)n2)cc1OC | / | / | / | 79µM | / | /
